Source: PubChem BioAssay (EPA / NIEHS)
Results filed as inconclusive are left out. The source made the active and inactive calls. Rule for the calls: active = hit-call score of the fitted dose curve at least 0.9, where 1 is the maximum; inconclusive = response in the unintended direction; inactive = score below 0.9.

Read-out: ABC Transporter (ABCB11), ABCB11 (gene 8647)
Experiment: CLD_ABCB11_6hr: CellzDirect (CLD) Gene Expression Assay for ABC Transporter (ABCB11) at 6 hours (AID 2283675);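 note: hits raise ABCB11 mRNA level so AC50 marks induction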
Experimental: CLD_6hr is a cell-based, multiplexed-readout assay that uses hepatocyte, a human liver primary cell, with measurements taken at 6 hours after chemical dosing in a 96-well plate.CLD_ABCB11_6hr is one of 16 assay component(s) measured or calculated from the CLD_6hr assay. It is designed to make measurements of mRNA induction, a form of inducible reporter, as detected with chemiluminescence signals by Quantitative Nuclease Protection Assay (qNPA) technology.Data from the assay component CLD_ABCB11_6hr was analyzed at the endpoint, CLD_ABCB11_6hr, in the positive analysis fitting direction relative to DMSO as the negative control and baseline of activity. Using a type of inducible reporter, gain-of-signal activity can be used to understand changes in the reporter gene as they relate to the gene ABCB11. Furthermore, this assay endpoint can be referred to as a primary readout. To generalize the intended target to other relatable targets, this assay endpoint is annotated to the transporter intended target family, where subfamily is ABC transporter.
Human hepatocyte cultures were treated daily for two consecutive days with fresh dosing solutions containing appropriate concentrations of the 320 ToxCast chemicals (chemical identities were blinded to CellzDirect and other ToxCast collaborators), vehicle control (0.2% DMSO), and positive control inducers as summarized in Table 1. Due to the large number of treatment groups and chemicals examined, the ToxCast chemicals were divided into two groups (spanning two independent cultures of hepatocytes from separate donor preparations (Hu778: ToxCast plates 1 and 2; Hu776: ToxCast plates 3 and 4). Each preparation of human hepatocyte cultures was treated with respective vehicle control, medium only control, set of six positive controls/reference chemicals for the five hepatic receptor pathways, and a subset of eight of the ToxCast chemicals (indoxacarb, pyrithiobac-sodium, norflurazon, cyhalofop-butyl, methomyl, thiram, acetochlor, and propiconazole). These replicate data, coupled with internal replicates designed within the blinded ToxCast chemical library, provided additional data to evaluate interindividual differences between hepatocyte preparations and their potential impact on chemical profiles.Cell morphology and integrity were evaluated using phase-contrast microscopy as an indicator of hepatocyte cell health (Tyson & Green, 1987). Cultures for each treatment group (i.e., media, vehicle [0.2% DMSO], positive control inducers [multiple concentrations], and the ToxCast chemicals [multiple concentrations]) were observed and cell morphology was assessed relative to vehicle control cultures at each harvest time point (0, 6, 24, or 48 h). […] Images were evaluated at the conclusion of the study to assess changes in cell integrity and account for the effects of chemical exposure on uncharacteristic changes in concentration-dependent gene expression profiles. The results from these determinations of apparent cytotoxicity were annotated (yes/no) alongside the corresponding qNPA data for reference.At the conclusion of each treatment period, hepatocyte cultures (96-well) were washed with 1 volume of HBSS, lysed by addition of 25 ul ArrayPlate lysis buffer (HTG, Tucson, AZ), and 70 ul/well of Denaturation Oil, denatured by incubation at 95C for 10 min, and frozen at approximately -70C until analysis by nuclease protection assay (qNPA) (Roberts et al., 2007). For qNPA analysis, cell lysates were thawed at 50C for approximately 30 min, qNPA probes were added, and samples were incubated at 95C for 10 min to begin the detection process by denaturing the target RNA, dissociating the duplexes and secondary structure hybridization. At the conclusion of the hybridization period, S1 nuclease reagent was added to each sample to digest all nonprotected nucleotides at 50C for 60-90 min. […]

Structure (SMILES)	outcome
CCOc1cc(Oc2ccc(C(F)(F)F)cc2Cl)ccc1[N+](=O)[O-]	inactive
C=CCC1=C(C)[C@@H](OC(=O)[C@@H]2[C@@H](C=C(C)C)C2(C)C)CC1=O	inactive
COc1nc(C)nc(NC(=O)NS(=O)(=O)c2ccccc2Cl)n1	inactive
O=C(O)c1nc(Cl)ccc1Cl	inactive
CNC(=S)S	inactive
Oc1ccccc1-c1ccccc1	inactive
CCCN(CCC)c1c([N+](=O)[O-])cc(S(N)(=O)=O)cc1[N+](=O)[O-]	inactive
CCOC(=O)C(Cl)Cc1cc(-n2nc(C)n(C(F)F)c2=O)c(F)cc1Cl (stereo not given)	inactive
C#CCOS(=O)OC1CCCCC1Oc1ccc(C(C)(C)C)cc1 (stereo not given)	inactive
CS/C(C)=N/OC(=O)N(C)SN(C)C(=O)O/N=C(\C)SC	inactive
CC(C)(C)c1ccc(CSc2cnn(C(C)(C)C)c(=O)c2Cl)cc1	inactive
COC(=O)N(OC)c1ccccc1COc1ccn(-c2ccc(Cl)cc2)n1	inactive
COP(N)(=O)SC (stereo not given)	inactive
Cc1c(F)c(F)c(COC(=O)C2C(/C=C(\Cl)C(F)(F)F)C2(C)C)c(F)c1F (stereo not given)	inactive
CO/C=C(/C(=O)OC)c1ccccc1Oc1cc(Oc2ccccc2C#N)ncn1	inactive
CCCCNC(=O)OCC#CI	inactive
CC(Oc1ccc(Cl)cc1Cl)C(=O)O (stereo not given)	inactive
COc1nc(C)nc(NC(=O)NS(=O)(=O)c2ccccc2CCC(F)(F)F)n1	inactive

Structure (SMILES)	outcome
COC(=O)C(C)Oc1ccc(Oc2ccc(Cl)cc2Cl)cc1 (stereo not given)	inactive
CN(C)C(=S)SSC(=S)N(C)C	inactive
Cc1ccc(-c2c(Cl)nc(C#N)n2S(=O)(=O)N(C)C)cc1	inactive
CCCCC(CC)COC(=O)c1ccccc1C(=O)OCC(CC)CCCC (stereo not given)	inactive
OC(c1ccc(Cl)cc1)(c1cncnc1)c1ccccc1Cl (stereo not given)	inactive
CCOP(=S)(OCC)SCn1c(=O)oc2cc(Cl)ccc21	inactive
CCCCOC(=O)c1ccccc1C(=O)OCCCC	inactive
N#Cc1nn(-c2c(Cl)cc(C(F)(F)F)cc2Cl)c(N)c1S(=O)C(F)(F)F (stereo not given)	inactive
COC(=O)C=C(C)OP(=O)(OC)OC	inactive
N#Cc1cc(Br)c(O)c(Br)c1	inactive
CCOC(=O)CC(SP(=S)(OC)OC)C(=O)OCC (stereo not given)	inactive
CCON=C(CC)C1=C(O)CC(c2c(C)cc(C)cc2C)CC1=O (stereo not given)	inactive
CCCCNC(=O)n1c(NC(=O)OC)nc2ccccc21	inactive
COc1ccc(C(c2ccc(OC)cc2)C(Cl)(Cl)Cl)cc1	inactive
COC(=O)c1ccccc1C(=O)OC	inactive
COP(=S)(OC)Oc1nc(Cl)c(Cl)cc1Cl	inactive
CCc1nn(C)c(C(=O)NCc2ccc(C(C)(C)C)cc2)c1Cl	inactive
